Data taken from PubChem BioAssay (Tox21).
Results filed as inconclusive are left out. Active and inactive are the calls of the source. Unless noted, calls follow the shape of the dose curve; as a rule, active = well fitted curve in the direction sought with a large enough effect in the repeat runs; inconclusive = weak or mixed curves; inactive = no such curve, though single readings can be large; an effect the other way counts as inactive or inconclusive.

Key:
[1] = qHTS assay to identify small molecule antagonists of the thyroid receptor (TR) signaling pathway (AID 743065); also: series mostly up to about 70 µM; nearly all actives have a fitted effect of over 55% in size
Method in brief: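 GH3.TRE-Luc rat pituitary cells (two TREs driving luciferase) were dosed with compound, then stimulated with 1 nM T3 (final) for 23.5 h at 37 C. ONE-Glo luminescence was the read-out, with CellTiter-Fluor fluorescence as the cytotoxicity counter-screen.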

[2] = system: thyroid hormone receptor (rat, GH3 cells); experiment: qHTS assay to identify small molecule agonists of the thyroid receptor (TR) signaling pathway (AID 743066; calls by dose curve)
[3] = molecular target: Estrogen receptor (Homo sapiens) (UniProt P03372); experiment: qHTS assay to identify small molecule antagonists of the estrogen receptor alpha (ER-alpha) signaling pathway (AID 743069; active = well fitted curve in the direction sought with a large enough effect in the signal ratio in the repeat runs, not every such curve was filed as active; the % refers to the signal ratio)
Estrogen receptor (Homo sapiens), sequence (P03372 whole entry, looked up): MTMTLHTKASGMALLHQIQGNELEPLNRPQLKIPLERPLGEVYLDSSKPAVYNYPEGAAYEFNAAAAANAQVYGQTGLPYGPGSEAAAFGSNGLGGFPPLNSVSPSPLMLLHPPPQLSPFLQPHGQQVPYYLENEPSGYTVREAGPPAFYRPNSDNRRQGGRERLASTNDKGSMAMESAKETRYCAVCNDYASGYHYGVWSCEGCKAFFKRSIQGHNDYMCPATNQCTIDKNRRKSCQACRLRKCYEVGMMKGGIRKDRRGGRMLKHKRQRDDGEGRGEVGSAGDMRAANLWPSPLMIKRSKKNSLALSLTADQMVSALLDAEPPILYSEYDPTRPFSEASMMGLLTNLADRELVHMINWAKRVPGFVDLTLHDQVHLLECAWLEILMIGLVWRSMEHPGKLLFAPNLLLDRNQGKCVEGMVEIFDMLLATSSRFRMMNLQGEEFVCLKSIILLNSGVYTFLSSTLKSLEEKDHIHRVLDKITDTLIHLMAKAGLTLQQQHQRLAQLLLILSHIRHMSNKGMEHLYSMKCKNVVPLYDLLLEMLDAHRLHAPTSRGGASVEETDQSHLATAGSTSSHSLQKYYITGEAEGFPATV
Method in brief: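 In this cell-based reporter format, GripTite HEK293 cells harbouring ER-alpha-UAS-bla were grown overnight with 2% charcoal-stripped FBS, dosed with DMSO-dissolved compounds, then challenged with 17beta-estradiol. After 18 hr at 37C, beta-lactamase activity was detected by FRET fluorescence.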

[4] = qHTS assay to identify small molecule antagonists of the estrogen receptor alpha (ER-alpha) signaling pathway - cell viability counter screen (AID 743074; calls by dose curve; also: nearly all actives have a fitted effect of over 45% in size)
[5] = molecular target: Estrogen receptor (Homo sapiens) (UniProt P03372); experiment: qHTS assay to identify small molecule agonists of the estrogen receptor alpha (ER-alpha) signaling pathway (AID 743075; calls by dose curve)
[6] = molecular target: Estrogen receptor (Homo sapiens) (UniProt P03372); experiment: qHTS assay to identify small molecule agonists of the estrogen receptor alpha (ER-alpha) signaling pathway using the BG1 cell line (AID 743079); also: nearly all actives have a fitted effect of over 20% in size
[7] = qHTS assay to identify small molecule antagonists of the estrogen receptor alpha (ER-alpha) signaling pathway using the BG1 cell line - cell viability counter screen (AID 743081);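 also: compound given together with 17beta-estradiol as the ER stimulus; series mostly up to about 70 µM; nearly all actives have a fitted effect of over 45% in size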
[8] = molecular target: Aromatase (Homo sapiens) (UniProt P11511); experiment: qHTS assay to identify aromatase inhibitors (AID 743083); also: series mostly up to about 70 µM; nearly all actives have a fitted effect of over 55% in size
Aromatase (Homo sapiens), sequence (P11511 whole entry, looked up): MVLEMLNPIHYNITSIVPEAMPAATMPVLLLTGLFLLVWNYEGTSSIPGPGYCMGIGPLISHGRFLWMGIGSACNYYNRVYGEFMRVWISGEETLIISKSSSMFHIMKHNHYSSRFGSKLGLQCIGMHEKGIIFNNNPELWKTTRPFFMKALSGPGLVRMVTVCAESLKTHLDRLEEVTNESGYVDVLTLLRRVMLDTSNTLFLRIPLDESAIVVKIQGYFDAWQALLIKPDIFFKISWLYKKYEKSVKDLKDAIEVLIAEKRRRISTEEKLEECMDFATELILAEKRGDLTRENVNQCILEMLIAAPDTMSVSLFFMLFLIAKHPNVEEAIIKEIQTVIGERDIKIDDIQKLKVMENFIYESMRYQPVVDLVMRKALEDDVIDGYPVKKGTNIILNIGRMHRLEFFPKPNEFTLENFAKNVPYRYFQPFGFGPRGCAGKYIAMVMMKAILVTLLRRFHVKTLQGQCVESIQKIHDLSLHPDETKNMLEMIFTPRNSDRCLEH

[9] = qHTS assay to identify aromatase inhibitors - cell viability counter screen (AID 743084);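 also: cells stimulated with testosterone during compound exposure; nearly all actives have a fitted effect of over 55% in size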
[10] = qHTS assay to identify small molecule antagonists of the estrogen receptor alpha (ER-alpha) signaling pathway using the BG1 cell line (AID 743080; calls by dose curve;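 also: BG1 cells stimulated with 17beta-estradiol alongside compound; series mostly up to about 70 µM; nearly all actives have a fitted effect of over 25% in size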)
Method in brief: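 Quantitative HTS on the Tox21 10K library: BG1 cells with endogenous ER-alpha and ERE-luciferase reporter, 17beta-estradiol stimulation, 21.5 h compound exposure, luminescence endpoint with parallel fluorescence cytotoxicity counter-read.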

Measured: Potency

C=CC(=O)OCCCl
not listed: [10]
inactive: all other assays above

C=CC(C)(CCC=C(C)C)OC(=O)CC (stereo not given)
not listed: [10]
inactive: all other assays above

CCCCOC(=O)CCC(C)=O
not listed: [10]
inactive: all other assays above

CC(=O)C1CCCCC1=O (stereo not given)
inactive: all assays above

CCCC[N+](C)(CCCC)CCCC
inactive: all assays above

CN(C)C(=O)Oc1cccc([N+](C)(C)C)c1
inactive: all assays above

C=COCC1CCC(COC=C)CC1 (stereo not given)
not listed: [10]
inactive: all other assays above

CCN[C@H]1C[C@H](C)S(=O)(=O)c2sc(S(N)(=O)=O)cc21
not listed: [10]
inactive: all other assays above

O=C(O)Cc1csc(-c2ccc(Cl)cc2)n1
not listed: [10]
inactive: all other assays above

CC1=NN(c2cc(S(=O)(=O)O)ccc2Cl)C(=O)C1N=Nc1ccccc1 (stereo not given)
not listed: [7] | [9]
inactive: all other assays above

O=C(O)CNC(=O)c1ccc(CO)o1
inactive: all assays above

CO[C@@]1(NC(=O)CSC[C@@H](N)C(=O)O)C(=O)N2C(C(=O)O)=C(CSc3nnnn3C)CS[C@@H]21
not listed: [7]
inactive: all other assays above

O=C(CO)[C@@H](O)[C@H](O)[C@@H](O)CO
inactive: all assays above

CCCCCCCCCCOc1cc2c(=O)c(C(=O)OCC)c[nH]c2cc1OCC
inactive: all assays above

CCOC(=O)C1=NOC(c2ccccc2)(c2ccccc2)C1
not listed: [10]
inactive: all other assays above

CCCCN1C=CN(C)C1
inactive: all assays above

CN1[C@@H]2CC[C@H]1CC(OC(=O)C(O)c1ccccc1)C2 (stereo not given in full)
inactive: all assays above
